Entries with a potency or affinity are not part of this list.
tested on: Cryptococcus neoformans; settings: Concentration 32 ug.mL-1; ASSAY_TEST Inhibition of Fungal Growth; detection method Resazurin; Absorption (OD600-OD570); plate type 384well; NBS; CORNING #3640

Point of comparison: `O=C(Cn1nc2c3cc(F)ccc3ncn2c1=O)Nc1ccc2c(c1)OCO2`, Inhibition -3.11%. Against it:
- Cc1ccc(Oc2nccn3c(=O)n(CC(=O)Nc4ccc(Cl)cc4F)nc23)cc1 — lower, -15%
- COc1ccc(-c2cc3c4nn(CC(=O)Nc5c(C)cc(C)cc5C)c(=O)n4ccn3n2)cc1 — lower, -15.2%
- Cc1nnc2ccc(S(=O)(=O)N(Cc3ccccc3F)c3ccc(F)c(F)c3)cn12 — lower, -9.63%
- N#Cc1cccc(NC(=O)CSc2nnc3c4cc(-c5ccccc5)nn4ccn23)c1 — lower, -14.96%
- O=C(Cn1nc2c(SCc3ccc(Cl)cc3)nccn2c1=O)N1CCN(c2ccccc2)CC1 — higher, -2.91%
- CC(C)NC(=O)CCn1c(=O)c2ccccc2n2c(=O)n(CC#N)nc12 — lower, -13.64%
- COc1ccc(C(=O)CSc2nnc3c(=O)n(-c4ccc(F)c(F)c4)ccn23)cc1 — lower, -11.53%
- COc1cccc(CNC(=O)CSc2nnc3c(=O)n(-c4ccc(C)c(C)c4)ccn23)c1OC — lower, -5.22%
- CCc1cccc(NC(=O)Cn2nc3c(Sc4ccc(C)cc4C)nccn3c2=O)c1 — lower, -23.88%
- CN(Cc1ccccc1)C(=O)CSc1nnc2c3cc(-c4ccccc4)nn3ccn12 — lower, -6.97%
- COC(=O)c1ccc(NC(=O)Cn2nc3c(N4CCOCC4)nccn3c2=O)cc1 — lower, -14.01%
- COc1cccc(NC(=O)Cn2nc3ccc(-c4ccc(Cl)cc4)nn3c2=O)c1 — lower, -14.88%
- CC(C)Sc1ccc2nn(CC(=O)Nc3ccc(Cl)cc3F)c(=O)n2n1 — lower, -18.57%
- COc1ccc(-c2cc3c4nn(CC(=O)Nc5cc(Cl)ccc5C)c(=O)n4ccn3n2)cc1 — lower, -6.61%
- COc1cccc(-n2ccn3c(SCC(=O)Nc4cc(Cl)ccc4OC)nnc3c2=O)c1 — lower, -11.15%
- O=C(Cn1nc2ccc(SCc3ccc(Cl)cc3)nn2c1=O)Nc1ccccc1 — lower, -21.41%
- COc1cc(NC(=O)Cn2nc3c(SC4CCCCC4)nccn3c2=O)cc(OC)c1 — lower, -27.94%
- Cc1ccc(NC(=O)Cn2nc3c4cc(-c5ccc(C)c(C)c5)nn4ccn3c2=O)c(C)c1 — lower, -15.91%
- Cc1ccc(-c2cc3c4nn(CC(=O)NCc5ccccc5)c(=O)n4ccn3n2)cc1C — lower, -12.84%
- CCc1nnc2c(S(=O)(=O)N(Cc3ccc(F)cc3)c3cccc(Cl)c3)cccn12 — lower, -7.67%
- Cc1cccc(-c2nc(CSc3nc4ccccc4n4c(C(C)C)nnc34)c(C)o2)c1 — lower, -24.07%
- O=C(Cn1nc2ccc(SC3CCCCC3)nn2c1=O)Nc1ccc2c(c1)CCC2 — lower, -22.07%
- O=C(CSc1nc2ccccc2n2cnnc12)Nc1ccc2c(c1)OCCO2 — lower, -3.4%
- Cc1oc(-c2ccc(OC(C)C)cc2)nc1CSc1nc2ccccc2n2c(C(C)C)nnc12 — lower, -18.35%
- Cc1ccc(NC(=O)Cn2nc3c(SC4CCCCC4)nccn3c2=O)cc1 — lower, -28.82%
- Cc1cc(C)cc(N(Cc2ccccc2F)S(=O)(=O)c2cccn3c(C)nnc23)c1 — lower, -4.5%
- COc1ccc(NC(=O)Cn2nc3c4cc(-c5ccc(OC)cc5)nn4ccn3c2=O)cc1 — lower, -13.09%
- COc1ccc(NC(=O)Cn2nc3c(Sc4ccccc4)nc4ccccc4n3c2=O)cc1Cl — lower, -17.25%
- C=Cc1ccc(CN(c2ccc(F)c(F)c2)S(=O)(=O)c2cccn3cnnc23)cc1 — lower, -8.63%
- O=S(=O)(c1ccc2nncn2c1)N(Cc1cc(F)cc(F)c1)c1cc(F)cc(F)c1 — lower, -3.18%
- Cc1cc(C)cc(Nc2nc(C)cc3nn(CC(=O)Nc4cc(F)cc(F)c4)c(=O)n23)c1 — lower, -10.24%
- O=C(Cn1nc2nc(Nc3ccc(F)cc3)ccn2c1=O)NCC1CCCO1 (centres undefined) — lower, -8.84%
- COc1ccc(-c2cc3c4nn(CC(=O)Nc5cc(C)ccc5OC)c(=O)n4ccn3n2)cc1 — lower, -15.79%
- COc1cccc(Oc2nccn3c(=O)n(CC(=O)NCc4cccs4)nc23)c1 — lower, -9.44%
- Cc1ccc(C)c(NC(=O)Cn2nc3ccc(-c4ccccc4)nn3c2=O)c1 — lower, -11.25%
- CCOc1ccc(-n2ccn3c(SCC(=O)c4ccc(C)cc4C)nnc3c2=O)cc1 — lower, -5.48%
- O=C(CSc1nnc2c3cc(-c4ccc(F)cc4)nn3ccn12)NCc1ccc(Cl)cc1 — lower, -17.49%
- Cc1cc(NC(=O)CSc2nc3ccccc3n3cnnc23)ccc1Br — lower, -40.95%

From ChEMBL document CHEMBL4513146, “CO-ADD screening of Karazin Kharkiv National University (Ukraine) compounds”
